Bioassay records from PubChem BioAssay.
Shown are actives, neighbours in structure and some others; about 9.5% of the full set was active somewhere.
HPGD inh: inhibitors of human 15-hydroxyprostaglandin dehydrogenase (HPGD); purified HPGD, NADH fluorescence kinetic, PGE2 substrate; Potency, µM, usual class: inhibitors; P15428; 150,000 compounds, 4.3% hits; active = well fitted inhibition curve with a large enough effect, not every such curve was filed as active; inconclusive = small, poorly fitted or top-dose-only effect, or another doubt; inactive = no such curve, though single readings can be large or run the other way
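NADH formation kinetics: reaction with 30 uM PGE2 and 1 mM NAD+ (final), 20 nM enzyme, Tris-HCl pH 8 with Tween 20, after 15 min compound preincubation at room temperature. Fluorescence change, last versus first of five reads.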
NPSR antag: antagonists of human neuropeptide S receptor cAMP signaling | Q6W5P4 | CHO-NPSR cells, cAMP TR-FRET, antagonist mode | Potency, µM (top dose mostly 38.3 µM), actives largely listed as inhibitors | 220,000 compounds, 1% hits | AID 1461; note: nearly all actives have a fitted effect of over 50% in size
Target sequence (Q6W5P4 whole entry, looked up): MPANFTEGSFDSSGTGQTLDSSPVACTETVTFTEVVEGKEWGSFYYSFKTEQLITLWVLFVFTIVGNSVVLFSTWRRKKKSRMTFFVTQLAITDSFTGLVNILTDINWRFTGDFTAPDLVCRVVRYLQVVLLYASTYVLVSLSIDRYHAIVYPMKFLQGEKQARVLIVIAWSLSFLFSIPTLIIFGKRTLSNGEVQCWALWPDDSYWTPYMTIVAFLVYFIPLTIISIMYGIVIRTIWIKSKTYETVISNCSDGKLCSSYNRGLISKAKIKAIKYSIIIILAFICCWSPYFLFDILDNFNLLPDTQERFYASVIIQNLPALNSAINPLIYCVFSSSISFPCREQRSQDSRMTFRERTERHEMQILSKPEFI
Tau FP inhib: blocks human tau fibril formation measured by polarization; K18 P301L tau heparin fibrillization, Alexa594 FP, 6 h; Potency, µM (top dose mostly 57.7 µM), usual class: inhibitors; P10636; 280,000 compounds, 0.39% hits; note: nearly all actives have a fitted effect of over 55% in size
Target sequence (P10636 561-689 P618L limits assumed): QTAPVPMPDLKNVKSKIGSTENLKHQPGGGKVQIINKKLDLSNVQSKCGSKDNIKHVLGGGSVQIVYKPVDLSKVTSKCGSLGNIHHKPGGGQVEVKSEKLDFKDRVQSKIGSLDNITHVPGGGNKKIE
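FP of Alexa 594-tau after heparin (20 uM) induction. Substrate: human K18 P301L, 15 uM unlabeled, 0.24 uM labeled. Buffer 100 mM sodium acetate pH 7. 6 hr, 37 C.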
Tau fibril ThT: blocks human tau fibril formation measured by thioflavin T. P10636. recombinant tau K18 P301L, heparin-induced fibrillization, ThT fluorescence. Potency, µM (series often up to 57.4 µM), usual class: inhibitors. 270,000 compounds, 2.1% hits. AID 1460; note: nearly all actives have a fitted effect of over 55% in size
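Recombinant human tau K18 fragment […] carrying P301L, 15 uM unlabeled plus 0.24 uM Alexa 594-labeled, was fibrillized with 20 uM heparin in 100 mM sodium acetate pH 7 for 6 hr at 37 C; 30 uM ThT fluorescence read after 1 hr.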
ALDH1A1 inh: inhibitors of human aldehyde dehydrogenase 1A1 | Purified ALDH1A1, NADH fluorescence, propionaldehyde substrate | Potency, µM (highest dose often 75.3 µM), actives largely listed as inhibitors | 220,000 compounds, 7.3% hits | AID 1030; active = well fitted inhibition curve with a large enough effect, not every such curve was filed as active; inconclusive = small, poorly fitted or top-dose-only effect, or another doubt; inactive = no such curve, though single readings can be large or run the other way
Tau fluor cs: counter-screen for tau fibril formation inhibitors | tau K18 P301L Alexa594 fluorescence, heparin fibrillization | Potency, µM (highest dose often 57.7 µM) | 280,000 compounds, 0.93% hits; note: nearly all actives have a fitted effect of over 55% in size
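Human tau K18 P301L (15 uM unlabeled, 0.24 uM Alexa 594-labeled) in 100 mM sodium acetate pH 7 with 20 uM heparin, 6 hr at 37 C. ThT 30 uM added, 1 hr ambient; Alexa 594 FP and total fluorescence read at 555/632 nm.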
Hits are given with their value; – = inactive; ? = inconclusive; · = no result shown; [ ] = remark or other dose. Unless noted, calls come from the whole dose curve; as a rule, active = well fitted curve in the direction sought with a large enough effect; inconclusive = small, poorly fitted or top-dose-only effect, or another doubt; inactive = no such curve, though single readings can be large; an effect the other way counts as inactive or inconclusive.

SMILES	HPGD inh	NPSR antag	Tau FP inhib	Tau fibril ThT	ALDH1A1 inh	Tau fluor cs
Cn1c(=O)c(N)c2c3c(c(Br)ccc31)C(=O)c1ccccc1-2	·	–	–	14µM	?	?
CN1CCc2c(sc(/N=C/c3cccs3)c2C(N)=O)C1	–	?	?	14.1µM	?	–
Cc1cc(O)c2c(C)c(CC(=O)NCc3ccccc3Cl)c(=O)oc2c1	·	·	–	–	·	–
CCOc1ccccc1N1CCN(C/C=C/c2ccc(N(C)C)cc2)CC1	–	–	–	?	?	–
COc1ccc(NS(=O)(=O)c2ccc(S(=O)(=O)N3CCCC3)cc2)cc1	–	–	–	–	1µM	–
CC1=CC(=O)C(C(C)C)=CC1=NC(=O)c1ccc(C)cc1	·	–	–	–	17.8µM	–
CC1(C)CC(=O)C2=C(C1)c1c(ccc3ccccc13)NC2c1cc([N+](=O)[O-])cc([N+](=O)[O-])c1O (stereo not drawn)	·	–	?	11µM	11µM	?
N#CC1=C(SCC(=O)c2ccccc2)NC2=C(C(=O)CCC2)C1c1ccco1 (stereo not drawn)	?	–	31.6µM	12.6µM	8.91µM	–
C=Cc1ccc([C@H]2N[C@@H](C(=O)O)CC[C@@H]2C)cc1	·	·	–[11.6 µM]	–[11.5 µM]	–[13.5 µM]	–[11.6 µM]
Cc1cc(C)nc(S/C=C/C(=O)c2ccc(F)cc2)n1	·	–	–	?	·	–
CC(=O)Nc1ccc(S(=O)(=O)N2CCN(C(C)CCc3ccccc3)CC2)cc1 (stereo not drawn)	–	–	?	–	32µM	?
COc1cc2c(cc1OC)C(c1ccccc1O)N(C1CC(=O)N(c3ccccc3)C1=O)CC2 (stereo not drawn)	–	–	–	–	13µM	–
COc1cc([N+](=O)[O-])cc(/C=N/NC(=O)c2cncc(Br)c2)c1O	·	–[7.67 µM]	–	13µM	·	–
CCOc1nc(-c2ccc(C)cc2)ccc1-c1noc(-c2ccccc2F)n1	·	·	–	–	·	–
Cc1ccc2nc(CN3CCN(S(=O)(=O)c4ccccc4)CC3)oc2c1	·	·	–	–	·	–
CC1(C)Cc2c(C#N)c(OCC(=O)c3ccc(Cl)cc3)nc(-c3ccoc3)c2CO1	·	–	–	–	0.4µM	–
O=c1[nH]c(/C=C/c2ccccc2OC(F)F)nc2c1cnn2-c1ccccc1	?	–	?	–	?	–
Cc1c(-c2ccccc2)oc2c(C(=O)N3CCN(c4ccc([N+](=O)[O-])cc4)CC3)cccc2c1=O	–	?	–	–	3.55µM	–
COc1ccccc1CNC(=O)C1CCN(S(=O)(=O)N2CCCCC2)CC1	–	–	–	–	?	–
CC(C)c1ccc(N(C(=O)c2csnn2)C(C(=O)NC(C)(C)C)c2ccncc2)cc1 (stereo not drawn)	–	–	–	–	2.2µM	–
CC1CCN(CCCNC(=O)c2ccc3c(=O)n(Cc4ccc(Cl)cc4)c(=S)[nH]c3c2)CC1	·	?	?	–	16µM	?
S=C(Nc1ccc2cn[nH]c2c1)Nc1ccc(Cl)cc1Cl	·	–	–	16µM	13µM	?
Oc1ccccc1C(Nc1nccs1)c1ccc2cccnc2c1O (stereo not drawn)	·	–	–	20µM	·	?
CCOc1ccc(-n2c(O)cc(=O)[nH]c2=O)cc1	·	–	?	·	·	?
CC(C)(C)c1ccc(C(=O)CCCSC2=C(C#N)C(c3ccco3)C3=C(CCCC3=O)N2)cc1 (stereo not drawn)	·	?	–	–	–	–
SMILES	HPGD inh	NPSR antag	Tau FP inhib	Tau fibril ThT	ALDH1A1 inh	Tau fluor cs
O=C(CSc1nc2cc(Cl)ccc2s1)N1CCCc2ccccc21	?	–	–	–	8.9µM	–
CC(C)c1ccc(NC(=O)c2cc(S(=O)(=O)NCc3ccccc3Cl)ccc2F)cc1	·	·	?	–	·	?
Cc1cccc(NC(=O)Cn2c(O)c(N=NC(=O)c3ccncc3)c3ccccc32)c1	·	–	–	?	13µM	–
CN(C)Cc1ccccc1-c1cncnc1Nc1ccc(F)cc1	–	·	–	–	–	–
C[C@@H]1CCCC(CC(=O)O)(CC(=O)O)C1	–	·	·	·	–[13.5 µM]	·
C(#Cc1ccccc1)C[N+]1(CC#Cc2ccccc2)CCCCC1	·	–	–	–	–	–
